{"source": "PubChem BioAssay AID737", "about": "(Emory University Molecular Libraries Screening Center, 2007)", "target": "Estrogen receptor (Homo sapiens) (UniProt P03372)", "sequence (P03372 whole entry, looked up, the tested form may be a part)": "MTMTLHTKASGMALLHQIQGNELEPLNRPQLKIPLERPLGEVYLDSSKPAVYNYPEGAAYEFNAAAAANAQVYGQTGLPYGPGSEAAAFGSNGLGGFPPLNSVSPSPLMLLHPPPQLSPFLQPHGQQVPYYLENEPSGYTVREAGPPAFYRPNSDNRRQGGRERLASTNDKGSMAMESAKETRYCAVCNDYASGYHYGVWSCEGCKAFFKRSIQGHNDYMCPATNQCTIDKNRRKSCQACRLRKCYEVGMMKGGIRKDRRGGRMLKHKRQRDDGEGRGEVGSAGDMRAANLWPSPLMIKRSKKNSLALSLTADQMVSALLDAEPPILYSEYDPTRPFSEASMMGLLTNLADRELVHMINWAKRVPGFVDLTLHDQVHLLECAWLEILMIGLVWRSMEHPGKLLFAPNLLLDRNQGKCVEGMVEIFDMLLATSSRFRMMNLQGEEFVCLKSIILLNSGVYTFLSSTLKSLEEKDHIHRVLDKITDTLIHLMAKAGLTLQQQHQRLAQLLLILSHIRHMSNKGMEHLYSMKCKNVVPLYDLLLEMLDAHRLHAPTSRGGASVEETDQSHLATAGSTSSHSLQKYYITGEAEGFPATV", "experiment": "potentiators of ERα–SRC-1 coactivator binding, dose response, biochemical, TR-FRET, ERα LBD (AID 737)", "details": "TR-FRET ER-alpha LBD / SRC-Cy5 coactivator recruitment; at 12.5 µM; active compounds read high", "note": "Entries with a potency or affinity are not part of this list. Unmarked numbers belong to inactive results. Calls of active or inactive are those of the source.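 How the source made its calls: active means fitted EC50 under 30 µM, or percent of control over 300% when no usable fit; inactive means the rest.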", "data": [{"compound": "Cc1ccc(S(=O)(=O)c2nc(S(C)(=O)=O)sc2NCC2CCCO2)cc1", "note": "(stereo not drawn)", "values": [{"measurement": "percent of control", "result": 136, "unit": "%"}]}, {"compound": "O=C(Cc1ccc(Cl)cc1)Nc1ccc2oc(-c3ccncc3)nc2c1", "values": [{"measurement": "percent of control", "result": 207, "unit": "%"}]}, {"compound": "O=C(c1cc2ccccc2oc1=O)N(Cc1ccco1)Cc1cccs1", "values": [{"measurement": "percent of control", "result": 110, "unit": "%"}]}, {"compound": "O=C(Nc1ccc(-c2noc(-c3cccs3)n2)cc1)c1cccnc1", "values": [{"measurement": "percent of control", "result": 208, "unit": "%"}]}, {"compound": "COc1ccc(OC)c(C(=O)CSc2nnc(-c3ccc(OC)c(OC)c3)o2)c1", "values": [{"measurement": "percent of control", "result": "662% (active)"}]}, {"compound": "Cc1ccc(NC(=O)CSc2nnc(Cn3c(=O)sc4ccccc43)n2C)cc1Cl", "values": [{"measurement": "percent of control", "result": 165, "unit": "%"}]}, {"compound": "CCOC(=O)c1sc(NC(=O)c2ccc3ncsc3c2)nc1C", "values": [{"measurement": "percent of control", "result": "349% (active)"}]}, {"compound": "Cc1ccc(C)n1-c1cccc(C(=O)O)c1", "values": [{"measurement": "percent of control", "result": 26.6, "unit": "%"}]}, {"compound": "COc1ccc(-c2c(C#N)c(C)nc3c2C(=O)c2ccccc2-3)cc1", "values": [{"measurement": "percent of control", "result": 239, "unit": "%"}]}, {"compound": "O=C(COC(=O)C(O)c1ccccc1)c1ccc2c(c1)OCCO2", "note": "(stereo not drawn)", "values": [{"measurement": "percent of control", "result": 108, "unit": "%"}]}, {"compound": "CCOC(=O)N1c2ccccc2C=CC1OCC", "note": "(stereo not drawn)", "values": [{"measurement": "percent of control", "result": 152, "unit": "%"}]}, {"compound": "CCOC(=O)Cn1c(-c2nonc2NC(=O)c2ccccc2F)nc2ccccc21", "values": [{"measurement": "percent of control", "result": 218, "unit": "%"}]}, {"compound": "CCOC(=O)c1c(NC(=O)CSc2nnc(-c3ccccc3)o2)sc(C(C)=O)c1C", "values": [{"measurement": "percent of control", "result": "305% (active)"}]}]}
